Compound activity from PubChem BioAssay.
Most compounds without a hit are left out; they make up all but 1.9% or so of the library.
IL2 activator = activates IL-2 in a cell-based reporter assay. AID 652025. activation, % (series mostly up to about 46 µM). 0.065% of 360,000 active. IL-2 activation reporter assay, cell-based qHTS; stimulated with anti-CD3/CD4/CD28 beads; in transgenic mouse T cells; in the data active = activation above about 50%; inconclusive = mostly about 30% to 49%; note: 0% is about no effect
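Quantitative HTS in unstimulated transgenic mouse T cells, with memory T cells as non-tolerant control and PMA/ionomycin as tolerance-bypass control. Compound pretreatment lasted 60 minutes before 18 h bead stimulation; EGFP/DsRed fluorescence read.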
Pin1 inh = human Pin1 inhibition; 0.009% of 390,000 active; Potency, µM (highest dose often 115 µM), without a hit: top-dose activity, negative = inhibition, most hits filed as inhibitors; Pin1 FP peptide displacement, HiFluor488, 10 min; Q13526; active = well fitted inhibition curve with a large enough effect in the polarisation, with a control signal flat, not every such curve was filed as active; inconclusive = small, poorly fitted or top-dose-only effect, or effect the other way, or a change in a side signal; inactive = no such curve, though single readings can be large or run the other way; the % refers to the polarisation; note: potency is the fitted concentration of half-maximal effect; % is set by controls: 0 for no effect and ±100 for the full control effect
Target sequence (Q13526 whole entry, looked up): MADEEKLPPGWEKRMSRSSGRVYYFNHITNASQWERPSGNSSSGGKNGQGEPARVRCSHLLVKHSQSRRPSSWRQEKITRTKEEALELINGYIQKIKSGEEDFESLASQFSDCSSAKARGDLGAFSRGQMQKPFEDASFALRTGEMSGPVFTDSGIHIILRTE
USP2a block = blocks human ubiquitin-specific protease USP2a. O75604. 0.01% of 330,000 active. USP2 core, Ub-CHOP2 coupled fluorogenic reporter, 485/531. Potency, µM (doses to about 38.3 µM), inactives show at the top dose activity change, negative = inhibition, usual class: inhibitors;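 note: potency is the fitted concentration of half-maximal effect; plate controls were DMSO wells for no effect and full inhibition by NEM control for full effect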
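USP2 core (10nM final) preincubated 30min RT with compound in 20mM Tris-HCl pH 8.0, 2mM CaCl2, 2mM beta-mercaptoethanol, 0.05% CHAPS; 25nM Ub-CHOP2 plus 25nM reporter substrate added, fluorescence (Ex485/Em531) read after 60min.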
PKM2 act = increases activity of human pyruvate kinase M2; Potency, µM (highest dose often 57.5 µM), for the others: top-dose activation, actives largely listed as activators; purified PKM2, Kinase-Glo ATP luminescence, activation; response scale: 0% is enzyme alone, no compound; 0.34% of 260,000 active; AID 1631; P14618; note: potency is the fitted concentration of half-maximal effect; % is set by controls: 0 for no effect and ±100 for the full control effect; nearly all actives have a fitted effect of over 55% in size
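hPK-M2, >95% pure; 0.1 mM ADP / 0.5 mM PEP final; imidazole pH7.2 buffer w/ 7 mM MgCl2, 50 mM KCl; 1 h RT; Kinase-Glo lum. Intermediate enzyme activity for dual inhibitor/activator qHTS.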
ClpP mod = qHTS Assay for Activators of ClpP; 1.9% of 340,000 active; Potency, µM (doses to about 57.5 µM), without a hit: at the top dose activity change, negative = active; ATP-dependent Clp protease proteolytic subunit (Bacillus subtilis (strain 168)), P80244; purified B. subtilis ClpP, FRET peptide cleavage, 20 min; active = well fitted falling curve with a large enough effect; inconclusive = small, poorly fitted or top-dose-only effect; inactive = no such curve, though single readings can be large or run the other way; note: potency is the fitted concentration of half-maximal effect; the source files actives as falling curves though it sought activators and does not explain the sign; nearly all actives have a fitted effect of over 65% in size
Target sequence (P80244 whole entry, looked up): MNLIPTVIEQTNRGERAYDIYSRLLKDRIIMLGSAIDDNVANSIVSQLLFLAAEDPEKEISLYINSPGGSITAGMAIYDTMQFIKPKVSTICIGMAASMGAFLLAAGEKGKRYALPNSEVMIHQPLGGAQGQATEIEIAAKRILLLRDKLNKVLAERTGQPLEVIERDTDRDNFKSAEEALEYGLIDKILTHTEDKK
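Buffer: 100 mM Tris/HCl pH8, 100 mM KCl, 0.05% low protease BSA, 2.5% glycerol, 0.01% Tween-20. ClpP 10 microg/mL final; 20 min RT; delta FRET normalized to ADEP and DMSO controls.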
a7 integrin act = integrin-mediated muscular dystrophy alleviation activation | alpha7betagal myoblasts, beta-gal FDG fluorescence, 48 h | Potency, µM (highest dose often 38.3 µM), inactives show top-dose activation, most hits filed as activators | 0.064% of 350,000 active;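 note: potency is the fitted concentration of half-maximal effect; 100% = response of the positive control SU9516; nearly all actives have a fitted effect of over 60% in size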
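alpha7betagal+/- myoblasts (passage 13, 250/well) treated 48 h at 37C with compounds at 1:260 dilution of DMSO stock. Lysed, then beta-galactosidase activity read as FDG fluorescence (ex 480/em 540) after 30 min, with pre-read for autofluorescence.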
The depositor's hits bear a star. Unless noted, calls come from the whole dose curve; as a rule, active = well fitted curve in the direction sought with a large enough effect; inconclusive = small, poorly fitted or top-dose-only effect, or another doubt; inactive = no such curve, though single readings can be large; an effect the other way counts as inactive or inconclusive.

Results for Cc1ccc(C2NC(=O)c3c(sc4c3CCN(C)C4)N2)o1 (stereo unspecified) ?
IL2 activator: -1; Pin1 inh: inconclusive; USP2a block: 15%; PKM2 act: 1%; ClpP mod: 28µM*; a7 integrin act: -29%

What do the screens show for `CCOC(=O)C1Cn2c(nc3c(c2=O)C2(CCCC2)Cc2ccccc2-3)S1` (stereo unspecified)?
IL2 activator: 1; Pin1 inh: 0%; USP2a block: 0%; PKM2 act: 5%; ClpP mod: 28µM*; a7 integrin act: -18%

How did O=c1c2ccccc2nc(-c2ccoc2)n1CCc1ccccc1 do in these assays?
IL2 activator: 0; Pin1 inh: 3%; USP2a block: 0%; PKM2 act: 1%; ClpP mod: 25µM*; a7 integrin act: 20%

How did Cc1ccc(CNC(=O)C(=O)Nc2c3c(nn2-c2ccc(F)cc2)CSC3)cc1 do in these assays?
Pin1 inh: 11%; ClpP mod: -1%

How did COc1ccc(C(C)(C)C)cc1NC(=O)c1[nH]c(C)c(C(C)=O)c1C do in these assays?
IL2 activator: -1; Pin1 inh: inconclusive; USP2a block: 0%; PKM2 act: 18µM*; a7 integrin act: 35%

What do the screens show for `CCN1CCc2c(C#N)c(N3CCCCC3)nc(NCc3ccccc3)c2C1`?
IL2 activator: -1; Pin1 inh: -11%; PKM2 act: 7%; ClpP mod: inconclusive; a7 integrin act: -69%

Results for CC(=O)N1c2ccc(S(=O)(=O)N(C)CC(=O)NCc3ccccc3)cc2CC1C (stereo unspecified) ?
IL2 activator: -1; Pin1 inh: -7%; USP2a block: 1%; ClpP mod: -2%; a7 integrin act: -26%

Results for Cc1cc2c(c(N)n1)c(=O)oc1ccccc12 ?
IL2 activator: 0; Pin1 inh: -2%; USP2a block: 1%; PKM2 act: -6%; ClpP mod: 40µM*; a7 integrin act: 7%

Results for C=CCOC(=O)Nc1c(C(=O)OC)[nH]c2ccc(Cl)cc12 ?
IL2 activator: 0; Pin1 inh: 7%; USP2a block: -1%; PKM2 act: -11%; ClpP mod: 32µM*; a7 integrin act: -7%

What do the screens show for `COc1ccccc1C(=O)NC(C)c1ccccc1` (stereo unspecified)?
IL2 activator: -1; Pin1 inh: -6%; USP2a block: 0%; PKM2 act: -2%; ClpP mod: -1%; a7 integrin act: 43%

How did COc1ccc(CCNc2ncnc3c2c(-c2ccccc2)cn3-c2ccc(Cl)cc2)cc1OC do in these assays?
Pin1 inh: 2%; ClpP mod: 22µM*

What do the screens show for `N#Cc1ccc(S(=O)(=O)N2CCN(c3nc(-c4cccs4)nc4ccccc34)CC2)cc1`?
Pin1 inh: 17%; ClpP mod: 4%

Results for Cn1cccc1-c1nc2ccccc2n1Cc1ccccc1 ?
IL2 activator: 0; Pin1 inh: inconclusive; USP2a block: -2%; PKM2 act: -3%; ClpP mod: 28µM*; a7 integrin act: -11%

What do the screens show for `S=C(Nc1ccc(Cl)cc1)N1CCN(Cc2ccccc2)CC1`?
IL2 activator: -4; Pin1 inh: -4%; USP2a block: 0%; PKM2 act: -1%; ClpP mod: 1%; a7 integrin act: 4%

How did c1ccc(-c2ncnc3cc4n(c23)CCC4)cc1 do in these assays?
IL2 activator: 1; Pin1 inh: -1%; USP2a block: 3%; PKM2 act: -7%; ClpP mod: 28µM*; a7 integrin act: 19%

How did O=C1NC(c2ccccc2Cl)Nc2ccccc21 (stereo unspecified) do in these assays?
IL2 activator: 1; Pin1 inh: -1%; USP2a block: 3%; PKM2 act: -1%; ClpP mod: 25µM*; a7 integrin act: -11%

What do the screens show for `O=C(/C=C/Nc1ccc([N+](=O)[O-])cc1Br)c1cccc2ccccc12`?
IL2 activator: inconclusive; Pin1 inh: 5%; USP2a block: 1%; PKM2 act: -11%; ClpP mod: 25µM*; a7 integrin act: 18%

Results for O=[N+]([O-])c1cc(C=Nc2ccc3ccccc3c2)ccc1Br ?
IL2 activator: -2; Pin1 inh: -1%; USP2a block: -1%; PKM2 act: -10%; ClpP mod: 28µM*; a7 integrin act: -28%

What do the screens show for `CCOC(=O)C[C@H]1c2cc(F)ccc2S(=O)(=O)N1Cc1cc(OC)c(OC)c(OC)c1`?
ClpP mod: 2%

What do the screens show for `CC1(C)CC(NC(=O)C(C)(C)Oc2ccc(Cl)cc2)CC(C)(C)N1`?
IL2 activator: -1; Pin1 inh: 2%; USP2a block: -1%; ClpP mod: -2%; a7 integrin act: 14%

Results for O=C(NCc1ccc(Cl)cc1)c1nccnc1CO ?
IL2 activator: 0; Pin1 inh: 5%; USP2a block: 0%; a7 integrin act: -3%

What do the screens show for `CCN1/C(=C/c2ccc3cccc(C)c3[n+]2CC)Sc2ccccc21`?
IL2 activator: 54*; Pin1 inh: inconclusive; USP2a block: 3%; PKM2 act: -77%; ClpP mod: -1%; a7 integrin act: -63%

What do the screens show for `CCCN(C)CCCOc1cc2nc(N3CCCN(C)CC3)nc(NC3CCN(C)CC3)c2cc1OC`?
ClpP mod: 4%

Results for COc1ccccc1C(C)NCC(=O)Nc1ccccc1C(F)(F)F (stereo unspecified) ?
IL2 activator: 0; Pin1 inh: -2%; USP2a block: -4%; PKM2 act: -14%; ClpP mod: 18µM*; a7 integrin act: -20%

Results for COc1cccc(-c2cc3nc(-c4ccccc4)cc(N4CCC5(CC4)OCCO5)n3n2)c1 ?
IL2 activator: -3; Pin1 inh: 32%; USP2a block: 3%; PKM2 act: 0%; ClpP mod: 16µM*; a7 integrin act: 6%

What do the screens show for `Cc1nc(NC2CCCCC2)c2nc(-c3ccccc3)n(CC3CCN(C)CC3)c2n1`?
PKM2 act: -1%
